Compounds with a hit are over-represented: about 18% of the library has one in this group of screens.
CtBP-E1A inh – qHTS Assay for Inhibitors of the CtBP/E1A Interaction | activity change, % (no concentration beside the values) | hit rate 0.49% among 340,000 | AID 651724, 2012 | CtBP / adenovirus E1A interaction (AlphaScreen) | AlphaScreen GST-E1A/His-CtBP binding, 1536-well; hits give low values; in the data active = activity change below about -65%; inconclusive = mostly about -30% to -63%
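Steps: dispense buffer (Tris pH 8.0, NaCl 300 mM, TCEP 1 mM, BSA, Tween 20); add 5X protein mix (GST-E1A, His-CtBP, 125 nM each); pin 23 nL compound; 2 h at 37 °C, dark; add 5X beads (50 ug/mL); 1 h; read.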
Six1-Eya2 inh – qHTS Assay for Inhibitors of the Six1/Eya2 Interaction. Homeobox protein SIX1 (Homo sapiens) + Protein phosphatase EYA2 (Homo sapiens), …. AlphaScreen GST-Six1/His-Eya2 binding, biochemical; hits give low values. activity change, % (no concentration beside the values). hit rate 0.56% among 360,000; in the data active = activity change below about -65%; inconclusive = mostly about -30% to -63%
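Compounds are tested against tagged Six1 and Eya2 proteins bridged by glutathione donor and nickel acceptor beads; after a one-hour incubation at 37 °C without light, AlphaScreen emission is recorded.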
IL1B secr inh – qHTS for Inhibitors of Inflammasome Signaling: IL-1-beta AlphaLISA Primary Screen | THP-1 LPS/ATP IL-1B secretion, AlphaLISA, 16 h; hits give low values | activity change, % at 57.5 µM | hit rate 4.7% among 360,000 | AID 743279, 2014; in the data active = activity change below about -50%; inconclusive = mostly about -30% to -49%
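THP-1 cells pretreated 1 hr with compounds (up to 57.5 uM final), then stimulated with LPS (250 ng/mL final) plus ATP (1.25 mM final); secreted IL-1B measured by AlphaLISA after 16 hr, decreased signal indicating inhibition.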
TDP1 cell CPT – qHTS for Inhibitors of human tyrosyl-DNA phosphodiesterase 1 (TDP1): qHTS in cells in presence of CPT | chicken DT40 Tdp1-/-;hTDP1 cells + 20 nM CPT, ATP luminescence, 48 h | Potency, µM (series often up to 46.2 µM), actives largely listed as inhibitors | hit rate 12% among 420,000; also: nearly all actives have a fitted effect of over 55% in size
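Chicken DT40 Tdp1-/- cells stably complemented with human TDP1 were seeded at 400 cells/well in medium containing 20 nM camptothecin, exposed to pin-transferred compounds, and grown at 37 °C for at least 48 hr. Viability was read as ATP luminescence.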
TDP1 block – qHTS Assay for Inhibitors of Tyrosyl-DNA Phosphodiesterase (TDP1); Tyrosyl-DNA phosphodiesterase 1 (Homo sapiens), Q9NUW8; recombinant TDP1, AlphaScreen DNA substrate cleavage; Potency, µM (doses to about 130 µM), actives largely listed as inhibitors; hit rate 0.28% among 350,000; also: nearly all actives have a fitted effect of over 40% in size
Target sequence (Q9NUW8 whole entry, looked up): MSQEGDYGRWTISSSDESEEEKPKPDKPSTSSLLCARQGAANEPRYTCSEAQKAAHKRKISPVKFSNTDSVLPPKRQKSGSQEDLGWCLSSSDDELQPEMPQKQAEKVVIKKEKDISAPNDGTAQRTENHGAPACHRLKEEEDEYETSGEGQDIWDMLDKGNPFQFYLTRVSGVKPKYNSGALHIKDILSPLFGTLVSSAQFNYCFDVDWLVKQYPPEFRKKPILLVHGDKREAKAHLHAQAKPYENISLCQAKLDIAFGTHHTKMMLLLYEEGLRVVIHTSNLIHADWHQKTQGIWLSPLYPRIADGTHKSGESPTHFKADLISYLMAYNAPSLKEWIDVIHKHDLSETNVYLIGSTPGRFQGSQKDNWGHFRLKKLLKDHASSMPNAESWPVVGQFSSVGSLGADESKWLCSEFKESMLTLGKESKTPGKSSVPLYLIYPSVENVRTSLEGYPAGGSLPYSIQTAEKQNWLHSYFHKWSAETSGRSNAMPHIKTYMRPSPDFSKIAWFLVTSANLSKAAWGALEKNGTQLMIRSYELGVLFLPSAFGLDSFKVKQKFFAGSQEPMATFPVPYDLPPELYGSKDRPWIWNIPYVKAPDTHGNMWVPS
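Compounds were preincubated with Tdp1 (1 nM final) for 15 min at room temperature before substrate (15 nM final) started a 5 min reaction; beads (10 ug/ml final) were then added for 10 min before AlphaScreen detection.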
TDP1 cell noCPT – qHTS for Inhibitors of human tyrosyl-DNA phosphodiesterase 1 (TDP1): qHTS in cells in absence of CPT; DT40 Tdp1-/- hTDP1 cells, no CPT, ATP luminescence, 48 h; Potency, µM (doses to about 46.2 µM), actives largely listed as inhibitors; hit rate 15% among 420,000; also: nearly all actives have a fitted effect of over 55% in size
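Stably hTDP1-transfected Tdp1-null chicken DT40 cells were treated with library compounds minus camptothecin and grown for at least 48 hr at 37 °C, after which cellular ATP was quantified by luminescence.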
Each line names hits and unclear results; the compound was inactive in the other large screens. Unless noted, calls follow the shape of the dose curve; as a rule, active = well fitted curve in the direction sought with a large enough effect; inconclusive = small, poorly fitted or top-dose-only effect, or another doubt; inactive = no such curve, though single readings can be large; an effect the other way counts as inactive or inconclusive.

NC(=O)CN1CCN(c2ccccc2F)CC1	none
Cc1ccc(S(=O)(=O)N(C)C)cc1NC(=S)N(CCC#N)Cc1cccnc1	TDP1 cell noCPT inconclusive
CCOP(C)(=O)C1(C(=O)OCc2ccccc2)CC1 (configuration not stated)	none
Cc1nc2cc(NC(=O)[C@@H]3C[C@@H](Sc4ccccn4)CN3Cc3ccc4c(c3)OCCO4)ccc2s1	none (no result: CtBP-E1A inh, Six1-Eya2 inh, IL1B secr inh, TDP1 block)
Cc1cc(O)ccc1N/C=C(\C#N)c1nc2ccccc2o1	TDP1 cell CPT inconclusive, TDP1 cell noCPT 11.6µM
CCOC(=O)c1ccc(N=c2sc(C(=O)OC)cc(=O)n2Cc2ccc3c(c2)OCO3)cc1	TDP1 cell CPT 6.5µM, TDP1 cell noCPT 6.5µM
N#Cc1ccsc1NC(=O)CCN1CCN(C(c2ccccc2)c2ccccc2)CC1	CtBP-E1A inh inconclusive, TDP1 cell CPT 29µM, TDP1 cell noCPT 26µM
CC(C)CC1C(=O)N(Cc2cn(CCC3OCCCO3)nn2)CCS(=O)(=O)N1Cc1ccc(-c2ccccc2)cc1 (configuration not stated)	TDP1 cell CPT inconclusive, TDP1 cell noCPT inconclusive (no result: TDP1 block)
CCOC(=O)c1cc(-c2ccc(F)cc2)n(CCC(=O)Nc2nc3cc(C)c(C)cc3s2)c1C	TDP1 cell CPT inconclusive, TDP1 cell noCPT inconclusive (no result: CtBP-E1A inh, Six1-Eya2 inh, IL1B secr inh)
Cc1ccccc1N=C1SC(CC(=O)Nc2ccc3ccccc3c2)C(=O)N1Cc1ccccn1 (configuration not stated)	IL1B secr inh inconclusive, TDP1 cell CPT 18µM, TDP1 cell noCPT 21µM
CC(=O)Nc1ccc(-c2nnc(SCc3ccc(C)cc3)n2C)cc1	none
COc1ccccc1NC(=O)Nc1nc(CC(=O)Nc2ccc(OC)c(OC)c2)cs1	TDP1 cell noCPT inconclusive (no result: TDP1 block)
O=C(c1ccco1)c1cn(CCOc2ccc(F)cc2)c2ccccc12	TDP1 cell CPT inconclusive, TDP1 cell noCPT inconclusive (no result: CtBP-E1A inh, Six1-Eya2 inh, IL1B secr inh)
COC(=O)N/N=C/c1ccc(OS(=O)(=O)c2ccc(C)cc2)c(OC)c1	IL1B secr inh -72, TDP1 cell noCPT inconclusive
Cc1ccc(Nc2nc(NCCCN3CCOCC3)nc(N)c2[N+](=O)[O-])cc1C	TDP1 cell CPT inconclusive, TDP1 cell noCPT 18.4µM
COc1ccc2cc(C#CC3=CC(=O)C[C@H](c4ccc(F)cc4)C3)ccc2c1	IL1B secr inh -76, TDP1 cell CPT inconclusive, TDP1 cell noCPT inconclusive (no result: TDP1 block)
CC1Cc2cc(S(=O)(=O)N3CCC(C(=O)N4CCCCC4)CC3)ccc2N1C(=O)C1CC1 (configuration not stated)	TDP1 cell CPT inconclusive
N#Cc1ccsc1NC(=O)CN(Cc1ccccc1)Cc1ccccc1	TDP1 cell CPT 21µM, TDP1 cell noCPT 15µM
CCCCOc1ccc(CNC(=O)CCCN2C(=O)CSc3c2c(C)nn3-c2ccccc2)cc1	TDP1 cell CPT 18.4µM, TDP1 cell noCPT 13µM (no result: CtBP-E1A inh, Six1-Eya2 inh, IL1B secr inh)
N#Cc1cccc(NC(=O)c2cc(C3CCCCN3C(=O)c3ccccn3)on2)c1 (configuration not stated)	TDP1 cell CPT 23.1µM, TDP1 cell noCPT inconclusive (no result: TDP1 block)
CC1Cc2ccccc2N1S(=O)(=O)c1cnc(Cl)c(Br)c1 (configuration not stated)	IL1B secr inh -70, TDP1 cell CPT inconclusive, TDP1 cell noCPT inconclusive
CCOC(=O)c1cnc2ccc(C)cc2c1Sc1ccc(F)cc1	TDP1 cell CPT inconclusive, TDP1 cell noCPT inconclusive
O=C1/C(=C/c2cccnc2)CCc2c1[nH]c1ccccc21	IL1B secr inh -103, TDP1 cell CPT 18µM, TDP1 cell noCPT inconclusive
COc1cccc(C(=O)CC(=O)C(=O)Nc2cccc([N+](=O)[O-])c2C)c1	IL1B secr inh -92, TDP1 cell CPT 15µM, TDP1 cell noCPT 12µM (no result: TDP1 block)
CCn1c(CSc2nc(C)cc(C)n2)nnc1SCC(=O)Nc1nc(-c2ccccc2)cs1	TDP1 cell CPT 21µM, TDP1 cell noCPT inconclusive
COc1ccccc1/C=C/C=N/NC(=O)Cc1cccs1	TDP1 cell noCPT inconclusive

Screening data as filed in PubChem BioAssay.
